# In PubChem BioAssay (NCI):
# This is part of a sample that, as a whole, favours compounds with a hit. Of some 79,000 tested, about 15% had one in any assay. A number with no mark means an inactive call. Activity calls are given as the source filed them. Cut-off read from the data, not from the text of the source: active = growth inhibition above about 70%; inactive = the rest.
# Columns and labels:
# [1] = NCI Yeast Anticancer Drug Screen. Data for the rad50 strain (AID 155);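 note: 0% = growth of vehicle-only cultures of the same strain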; conditions: S. cerevisiae rad50 strain growth inhibition, hits give high values
# Outline: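 Vehicle-treated cultures provide the reference for the growth inhibition reported for compound-exposed, repair-deficient yeast.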
# [2] = NCI Yeast Anticancer Drug Screen. Data for the mec2-1 strain (AID 157); conditions: S. cerevisiae mec2-1 strain, hits give high values
# Outline: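 Cells of the genetically defined mec2-1 yeast strain are incubated with test compound. Inhibition of growth is calculated against vehicle-treated controls.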
# [3] = NCI Yeast Anticancer Drug Screen. Data for the sgs1 mgt1 strain (AID 161);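 note: 0% = growth of cultures given vehicle only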; conditions: S. cerevisiae sgs1 mgt1 strain, hits give high values
# Outline: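 Mutant yeast exposed to compound; growth scored against vehicle-only wells.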
# [4] = NCI Yeast Anticancer Drug Screen. Data for the cln2 rad14 strain (AID 165);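 note: 0% = growth equal to vehicle treated cultures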; conditions: S. cerevisiae cln2 rad14 strain, hits give high values
# Outline: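 The screen exposed genetically defined yeast (cln2 rad14) to test compounds and scored growth inhibition relative to vehicle-treated controls.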
# [5] = NCI Yeast Anticancer Drug Screen. Data for the bub3 strain (AID 167); conditions: S. cerevisiae bub3 mutant strain, hits give high values
# Outline: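 Mutant yeast screening strain plus compound; vehicle-treated cultures serve as the 0% inhibition reference.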
# [6] = NCI Yeast Anticancer Drug Screen. Data for the mlh1 rad18 strain (AID 175); conditions: S. cerevisiae mlh1 rad18 strain growth inhibition, hits give high values
# Outline: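 Compound-treated yeast growth, normalised to vehicle controls. Strain bears defined DNA repair mutations.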
# [7] = at 5.0 µM (retest, dose inferred, filed as 0.5)
# [8] = at 50.0 µM (retest, dose inferred, filed as 5.0)
Compound,"growth inhibition [1, 7]","growth inhibition [1, 8]",growth inhibition ([1]; at 50.0 µM),"growth inhibition [2, 7]","growth inhibition [2, 8]",growth inhibition ([2]; at 50.0 µM),"growth inhibition [3, 7]","growth inhibition [3, 8]",growth inhibition ([3]; at 50.0 µM),"growth inhibition [4, 7]","growth inhibition [4, 8]",growth inhibition ([4]; at 50.0 µM),"growth inhibition [5, 7]","growth inhibition [5, 8]",growth inhibition ([5]; at 50.0 µM),"growth inhibition [6, 7]","growth inhibition [6, 8]",growth inhibition ([6]; at 50.0 µM)
CC(COC(=O)C(c1ccccc1)C1C=CCCC1)CN1CCCC1 (configuration not stated),-1%,60%,70.4% (active),18%,51%,46.8%,21%,61%,72.8% (active),4%,34%,86.5% (active),0%,36%,74.5% (active),35%,74% (active),90.3% (active)
Cc1ccc(NC(=O)/C(CC(=O)c2sc(Nc3ccc(Cl)c(Cl)c3)nc2C)=N\Nc2ccc([N+](=O)[O-])cc2[N+](=O)[O-])c(C)c1,1%,97% (active),97.7% (active),-4%,96% (active),98.3% (active),5%,93% (active),94.5% (active),0%,98% (active),97.1% (active),-10%,99% (active),96.8% (active),5%,96% (active),96.8% (active)
Oc1ccc(N(Cc2ccccc2)Cc2ccccc2)cc1,4%,47%,98.2% (active),4%,58%,97.9% (active),6%,40%,98.4% (active),0%,93% (active),97.7% (active),7%,89% (active),97.6% (active),6%,69%,97.3% (active)
CN(C)c1ccc(C(=O)C2CCCC(C)(C)C2)cc1 (configuration not stated),22%,65%,90.7% (active),24%,78% (active),93.5% (active),13%,77% (active),91.5% (active),7%,27%,88.3% (active),57%,47%,86.9% (active),24%,68%,94.8% (active)
COC(=O)c1ccc2c(c1)C(O)NC(=O)O2 (configuration not stated),16%,97% (active),98.5% (active),15%,97% (active),98% (active),15%,98% (active),98.9% (active),18%,98% (active),98.5% (active),3%,95% (active),98.6% (active),21%,97% (active),98.5% (active)
O=C(O)CC(C(=O)O)C(c1cccc2ccccc12)c1cccc2ccc3ccccc3c12 (configuration not stated),6%,98% (active),98.3% (active),5%,99% (active),98.2% (active),-5%,99% (active),98.3% (active),4%,98% (active),98.7% (active),4%,99% (active),98.7% (active),7%,99% (active),97.8% (active)
O=[N+]([O-])/C(C(Cl)=C(Cl)Cl)=C(/Sc1ccccc1)N1CCCCC1,-3%,97% (active),84.9% (active),3%,95% (active),88.5% (active),-17%,93% (active),77.6% (active),-7%,95% (active),85.2% (active),-19%,96% (active),86.1% (active),-3%,96% (active),77.9% (active)
CC(=O)OC1OC2C(NC(=O)OC(C)(C)C)C1CC2(OCc1ccccc1)OCc1ccccc1 (configuration not stated),35%,35%,23.6%,25%,25%,-24.4%,29%,29%,-3.2%,8%,8%,9.6%,18%,18%,-12.8%,28%,28%,9%
CC(=O)C(C(=O)CCSCCO)C(SCCO)c1ccc(Cl)c(Cl)c1 (configuration not stated),-1%,64%,59.4%,-3%,63%,79% (active),-1%,81% (active),71.8% (active),-4%,55%,40.1%,-6%,70% (active),62.4%,-3%,73% (active),73.8% (active)
O=c1oc(-c2cccc(C(Cl)Cl)c2)ns1,7%,99% (active),98.2% (active),5%,100% (active),99.1% (active),12%,100% (active),99.2% (active),2%,99% (active),69%,3%,99% (active),97.7% (active),13%,99% (active),99.1% (active)
O=C1Oc2ccccc2C(=O)/C1=C/N1C(=O)/C(=C/c2ccc([N+](=O)[O-])cc2)SC1=S,2%,68%,82.5% (active),-4%,82% (active),90% (active),22%,93% (active),96.7% (active),3%,83% (active),92.1% (active),7%,49%,85% (active),11%,77% (active),86.3% (active)
O=[N+]([O-])c1cc(F)c(Sc2cc(Br)c([N+](=O)[O-])cc2F)cc1Br,1%,-16%,8.85%,-1%,-8%,9.55%,-1%,-7%,3.05%,1%,-21%,43.5%,6%,-3%,28.9%,0%,-4%,19.9%
CCC(Sc1ccccc1[N+](=O)[O-])[N+](=O)[O-] (configuration not stated),1%,0%,88.7% (active),0%,-4%,90.8% (active),3%,-1%,49.1%,-2%,-6%,43.7%,0%,-11%,97.1% (active),-1%,1%,55.1%
Cc1cc(C(=O)c2ccccc2)ccc1O,2%,33%,48%,-6%,36%,36.9%,3%,47%,46.6%,-7%,-16%,-8.4%,-3%,3%,48.7%,-2%,36%,70.1% (active)
O=C(CCc1c[nH]c2ccccc12)c1ccccc1O,2%,5%,17.5%,-1%,14%,22.1%,5%,16%,59.3%,-13%,-18%,-21.4%,2%,14%,73.8% (active),-5%,12%,43.4%
COC(=O)C1(c2ccc(N(C)C)cc2OC)CCCN(C(=O)Oc2ccccc2[N+](=O)[O-])CCc2c1[nH]c1ccccc21 (configuration not stated),69%,71% (active),74.9% (active),83% (active),80% (active),66.8%,52%,55%,72.8% (active),39%,52%,50.5%,53%,85% (active),42%,83% (active),88% (active),75.2% (active)
CCCC1c2ccc(O)cc2CC1c1ccc(O)cc1 (configuration not stated),-1%,99% (active),99.2% (active),-4%,99% (active),99.4% (active),-3%,99% (active),99.5% (active),11%,99% (active),52.4%,-1%,99% (active),98.7% (active),1%,99% (active),98.5% (active)
O=C1CCCC2c3ccccc3NC12 (configuration not stated),-147%,-137%,1.85%,-50%,-57%,34.6%,-64%,-64%,-2%,-51%,-56%,78.7% (active),-68%,-75%,-17.9%,-139%,-111%,9.5%
CCOC(=O)C(=NNc1ccccc1)C(=O)OCC,2%,50%,42.4%,-3%,2%,33.2%,-4%,16%,42.5%,-1%,4%,-14.6%,-1%,27%,46.9%,1%,25%,62.9%
